Screening results: PubChem BioAssay, National Center for Advancing Translational Sciences (NCATS)
HT1080NT lethal: qHTS for induction of synthetic lethality in tumor cells producing 2HG: qHTS for the HT-1080-NT fibrosarcoma cell line. HT-1080-NT fibrosarcoma viability, CellTiter-Glo ATP luminescence, 48 h. Potency, µM (top dose mostly 46.1 µM), inactives show top-dose activity, negative = less viability, hits mostly cytotoxic. 360,000 compounds, 1.6% hits. AID 686970, 2013;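 also: NT is the 2HG producing partner of a matched IDH1 knockdown line; 0% = DMSO-treated cells and -100% = media-only wells without cells; nearly all actives have a fitted effect of over 55% in size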
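Compounds were tested in concentration-response format on HT-1080-NT cells for 48 hours at 37 degrees C. Cell viability came from CellTiter-Glo luminescence; curves were classified by r2, response magnitude and activity.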
ATXN viability: Viability Counterscreen for Primary qHTS for Inhibitors of ATXN expression | AID 651635, 2014 | 400,000 compounds, 0.49% hits | S2 cells (HEK-293 line with an ATXN2-luciferase reporter) viability, CellTiter-Fluor protease fluorescence, 24 h | Potency, µM (top dose mostly 56.7 µM), hits mostly cytotoxic; also: nearly all actives have a fitted effect of over 40% in size
ATXN2 expr inh: Primary qHTS for Inhibitors of ATXN expression; HEK-293 ATXN2-luciferase reporter, luminescence, 24 h; Potency, µM (series often up to 57 µM), without a hit: at the top dose activity change, negative = inhibition, hits mostly inhibitors; 360,000 compounds, 0.72% hits; also: % is scaled to controls: 0 for no effect and ±100 for the full control effect; nearly all actives have a fitted effect of over 55% in size
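qHTS (up to 57 uM final) was run with 24 h compound exposure of reporter cells at 37 °C. Each well was multiplexed: SteadyGlo luminescence measured ATXN2-luciferase expression after a fluorogenic Gly-Phe-AFC viability readout (25 uM final).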
HT1080 IDH1KD tx: qHTS for induction of synthetic lethality in tumor cells producing 2HG: qHTS for the HT-1080-IDH1KD cell line; HT-1080 IDH1 knockdown viability, ATP luminescence, 48 h; Potency, µM (series often up to 46.1 µM), for inactives: top-dose activity, negative = toxicity, most hits filed as cytotoxic; 360,000 compounds, 2% hits;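 also: 0% = DMSO wells and -100% = cell-free medium wells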
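Luminescent ATP read-out (CellTiter-Glo, 10 min at room temperature) after 48 h compound exposure at 37 °C gave viability of IDH1-knockdown HT-1080 cells. Activity was normalised to DMSO and cell-free wells, then fitted as concentration-response curves.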
KB-3-1 cytotox: qHTS assay for MDR1-selective chemotherapeutics: Primary screen using the parental adenocarcinoma cell KB-3-1; KB-3-1 viability, CellTiter-Glo ATP luminescence, 72 h; Potency, µM (series often up to 46.1 µM), actives largely listed as cytotoxic; 400,000 compounds, 1.4% hits; AID 1347075, 2019; also: % is scaled to controls: 0 for no effect and ±100 for the full control effect; nearly all actives have a fitted effect of over 60% in size
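Screening of KB-3-1 cells (DMEM, 10% FBS, phenol-red free) ran from lowest to highest compound concentration; after 72 h at 37 °C viability was read luminescently and curves fitted.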
KB-V1 MDR tox: qHTS assay for MDR1-selective chemotherapeutics: Primary screen using the drug-selected MDR subline cells KB-V1 | 400,000 compounds, 3.4% hits | Potency, µM (series often up to 46.1 µM), actives largely listed as cytotoxic | KB-V1 MDR cells viability, CellTiter-Glo, 72 h; also: % is scaled to controls: 0 for no effect and ±100 for the full control effect; nearly all actives have a fitted effect of over 60% in size
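Readout: CellTiter-Glo luminescence, 10 min after addition. Cells: KB-V1 MDR subline, 72 h at 37 degrees C with compound. Analysis: corrected, normalized data fitted to concentration-effect curves.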
The depositor's hits bear a star; i = inactive; ? = inconclusive; · = no result given; [ ] = dose if it differs, or a comment. Sampled rows, rich in hits. Any-hit rate of the full collection: about 6.2%. Calls follow the shape of the dose curve; as a rule, active = well fitted curve in the direction sought with a large enough effect; inconclusive = small, poorly fitted or top-dose-only effect, or another doubt; inactive = no such curve, though single readings can be large; an effect the other way counts as inactive or inconclusive. Potency is read from the fitted curve at half-maximal effect.

SMILES	HT1080NT lethal	ATXN viability	ATXN2 expr inh	HT1080 IDH1KD tx	KB-3-1 cytotox	KB-V1 MDR tox
CCN1CCN(C(=O)c2ccc(-c3nc4ccccc4s3)s2)CC1	-1%	?	·	-10%	i	i
CCn1cc(/C=C/C(=O)NCc2c(C)nn(C)c2C)cn1	1%	i	-2%	1%	i	i
COCc1cc(C)nc(OCC(=O)N/N=C/c2ccccc2O)c1C#N	?	i	-18%[11.3 µM]	18µM*	i	i
CC(C)C[C@H](NC(=O)c1nc[nH]c1C(=O)NCc1ccc(CNC(=O)OC(C)(C)C)cc1)C(=O)OC(C)(C)C	-11%	?	-18%	?	i	?
COc1ccc(NC(=O)C2(C)Cc3c(-c4cccc(C(F)(F)F)c4)ccnc3O2)cc1OC (stereo not drawn)	21µM*	i	?	15µM*	?	i
Cc1nc(C(=O)Nc2ccccc2)sc1C1(C)CC(c2cccnc2)=NO1 (stereo not drawn)	8%	i	46%	8%	i	i
COc1ccc(S(=O)(=O)N2CCC(C(=O)Nc3cc(C(F)(F)F)ccc3Cl)CC2)cc1	·	i	-21%	·	?	?
Cc1ccccc1OCCc1c(C)[nH]c(=S)[nH]c1=O	2.3µM*	i	-24%	2.1µM*	1.5µM*	1.8µM*
Cc1cc(NS(=O)(=O)c2ccccc2)cc(Cl)c1O	-10%	i	5%	-8%	i	16µM*
Cc1sc2ncnc(N3CCC(C(=O)Nc4ccc(Cl)cc4Cl)CC3)c2c1C	-12%	i	?	-26%	i	i
COc1ccc(OC)c(NC(=O)CSc2nnnn2-c2ccc3c(c2)OCO3)c1	?	i	8.9µM*	0%	?	?
COc1ccc(C(=O)c2c(-c3ccc(OC)cc3)oc3ccccc23)cc1	-1%	i	-5%	-4%	i	i
O=C(Cn1nc(-c2ccccc2F)ccc1=O)Nc1ccc(S(=O)(=O)N2CCCCCC2)cc1	1%	i	-23%	-10%	i	13µM*
CC(C)Cn1cc(NC(=O)NCc2cccc(Cl)c2)c2ccccc2c1=O	·	i	-5%	·	i	i
CC(CNC(=S)Nc1cc(F)cc(F)c1)CSc1ccc(Cl)cc1 (stereo not drawn)	18µM*	?	?	?	i	?
Cc1ccc(CC(=O)Nc2ncc([N+](=O)[O-])s2)cc1	-10%	?	·	-5%	?	i
CCOC(=O)Cc1ccc(Nc2nc3cc(-c4sccc4C)sc3c(=O)n2C)cc1	8.2µM*	?	-22%	4.6µM*	10µM*	15µM*
O=C1N=c2ccccc2=C1c1sc(=S)n(-c2ccc(O)cc2)c1O	-4%	i	-8%	-12%	i	i
CC(C)C[C@@H](C(=O)NC1CCN(Cc2ccccc2)CC1)N1C(=O)N2CCc3c([nH]c4ccccc34)[C@@]2(C)C1=O	?	25µM*	?	?	?	?
COc1ccccc1CSc1nc2n(n1)C(c1ccccc1)C(C(=O)Nc1ccc(C)cc1)=C(C)N2 (stereo not drawn)	·	i	2%	·	i	i
O=c1[nH]c(=S)c2ncn(-c3ccccc3)c2[nH]1	?	i	1%	21%	i	?
Cc1cc(C)nc(N/N=C/c2sccc2C)n1	-11%	i	30%	1%	i	?
COc1ccc(-c2cn3nc(N4CCC(C(=O)Nc5ccccc5OC)CC4)sc3n2)cc1	·	·	·	·	i	i
CC(C(=O)Nc1ccccn1)N1C(=O)c2ccccc2S1(=O)=O (stereo not drawn)	7%	i	-2%	0%	i	i
O=C(c1nn2c(C(F)(F)F)cc(-c3ccco3)nc2c1Br)N1CCCc2ccccc21	23µM*	?	-21%	10µM*	?	23µM*
SMILES	HT1080NT lethal	ATXN viability	ATXN2 expr inh	HT1080 IDH1KD tx	KB-3-1 cytotox	KB-V1 MDR tox
O=C(c1ccc(S(=O)(=O)Cc2ccccc2F)c([N+](=O)[O-])c1)N1CCCCCC1	-21%	i	-20%	?	i	?
CC1=C(c2ccc(C)cc2)S(=O)(=O)N(Cc2ccc(C(=O)Nc3ccc(C)c(F)c3)cc2)C1=O	·	i	-23%	·	i	i
CCN(CC)C(=O)c1cccc(-c2csc(C(C)(O)c3cccc(F)c3)n2)c1 (stereo not drawn)	?	?	28µM*	?	i	?
Cc1cccnc1Sc1c([N+](=O)[O-])ncn1C	0%	i	5%	?	i	i
CCOC(=O)Cn1c(=O)n(CC2CCCO2)c2nc(-c3ccccc3Cl)nc(C(N)=O)c21 (stereo not drawn)	·	i	4%	·	i	?
Cc1cc(=O)[nH]c(N/N=C/c2ccccn2)n1	?	i	?	?	?	?
Cc1cccc(NS(=O)(=O)c2cccc(C(=O)NCC(c3ccc(F)cc3)N3CCOCC3)c2)c1 (stereo not drawn)	0%	i	-18%	-7%	?	21µM*
Cc1ccc(NC(=O)CNCc2ccc(Cl)cc2Cl)cc1S(=O)(=O)N(C)C	-8%	?	-25%	-10%	?	13µM*
O=C(N/N=C/c1ccccc1O)c1cccc2ccccc12	?	i	·	9.2µM*	i	?
NC(=O)c1ncn([C@@H]2O[C@H](CO)[C@@H](O)[C@@H]2O)n1	·	·	44%	·	·	·
CCCCCCC(=O)Nc1nc(C)c(-c2csc(Nc3ccc(Cl)cc3)n2)s1	21µM*	?	?	?	?	i
CC(Sc1ncnc2sccc12)C(=O)Nc1ccc(S(=O)(=O)N2CCOCC2)cc1 (stereo not drawn)	-5%	i	8%	-2%	i	23µM*
COc1ccc(CNC(=O)C2Cc3c(-c4ccccc4Oc4ccccc4)ccnc3O2)cc1OC (stereo not drawn)	?	i	-19%	-20%	?	15µM*
COc1ccc(Cn2c(=O)[nH]c3cc(C(=O)N4CCN(c5ccccc5OC)CC4)ccc3c2=O)cc1	?	i	-21%	-19%	21µM*	?
CCOc1ccc(OCC)c(NS(=O)(=O)c2c(C(=O)N3CCCCCC3)c(C)n(C)c2C)c1	·	i	1%	·	i	i
CCCCCCCNC(=O)C1(CC2CC(c3ccc(Cl)cc3)=NO2)CCNCC1 (stereo not drawn)	-3%	·	28µM*	-24%	?	i
COc1ccc(C(O)c2nc(-c3ccc4ccccc4c3)cs2)cc1 (stereo not drawn)	-28%	i	7%	-14%	i	i
O=C(Nc1ccc(F)c(Cl)c1)N1CC=C(c2c[nH]c3ccccc23)CC1	·	·	·	·	i	i
CCOc1ccc(-n2nc3ccc(NC(=O)Cc4ccccc4)cc3n2)cc1	·	14µM*	?	·	i	?
Cc1ccc(C(C[N+](=O)[O-])c2c(N)n(C)c(=O)n(C)c2=O)cc1 (stereo not drawn)	?	?	-19%	?	16µM*	?
